Inconclusive results are not listed. The source made the active and inactive calls. The call rests on the fitted dose curve; in most records, active means well fitted inhibition curve with a large enough effect; inconclusive means small, poorly fitted or top-dose-only effect; inactive means flat fitted curve, though single readings scatter.

This assay can be described thus: Identification of antibody-drug conjugate (ADC) payloads which are substrates of ATP-binding cassette drug efflux transporters: ABCB1-HEK293-MDR-19 cell line with tariquidar. The note with it: HEK293 ABCB1 (MDR-19) + tariquidar, CellTiter-Glo viability, 48 h. An excerpt:
Antibody-drug conjugates (ADCs) feature an antibody recognizing a specific protein joined to a potent toxic payload. Numerous antibody-drug conjugates have received FDA approval; however, clinical resistance arises. Resistance mechanisms include decreased expression or mutation of the antibody target, impaired payload release, or increased expression of ATP-binding cassette (ABC) efflux transporters associated with multidrug resistance. We therefore sought to characterize the interaction of ABC multidrug transporters with ADC payloads. We performed a high-throughput screen with 27 common ADC payloads using cells lines expressing ABC transporters P-glycoprotein (P-gp, encoded by ABCB1) or ABCG2 (encoded by ABCG2). Confirmatory assays were also performed using cells transfected to express P-gp, ABCG2, or MRP1 (encoded by ABCC1). Several commonly used ADC payloads were substrates of P-gp, including calicheamicin gamma1, monomethyl auristatin E, DM1, and DM4. All the pyrrolobenzodiazepines tested - SJG136, SGD-1882, SG2057, and SG3199 - were substrates of P-gp, ABCG2, and MRP1. […] These findings highlight the risk of transporter-mediated resistance with certain ADC payloads and underscore the importance of selecting payloads that evade ABC transporter recognition in future ADC development.
HEK-293 cells were transfected with empty vector (pcDNA) or vector containing the human ABCB1 (MDR-19), ABCG2 (R-5), or ABCC1 gene (MRP1) and were maintained in EMEM with 2 mg/mL G418 added to maintain transporter expression. The HeLa derivative KB-3-1 and the P-gp overexpressing KB-8-5-11 subline were maintained in DMEM; KB-8-5-11 additionally received 100 ng/mL colchicine. H460 parental cells were obtained from the Division of Cancer Treatment and Diagnosis Tumor Repository, National Cancer Institute at Frederick, MD and were cultured in RPMI. The ABCG2 expressing subline H460 MX20 was generated by selecting H460 cells in 20 nM mitoxantrone. Media in all cases was supplemented with 10% FBS and 1% penicillin-streptomycin. We explored 27 common ADC payloads, in two orthogonal, paired cell line sets-a drug selected and transfected set for each transporter--to identify substrates of the ABC transporters P-gp and ABCG2. Compounds were sourced from Levena Biopharma (San Diego, CA), Selleck Chem (Houston, TX), ChemieTek (Indianapolis, IN), or Microsource Discovery Systems (Gaylordsville, CT). Screening was performed as previously described. Briefly, cells were plated at a density of 500 cells/well in 1536 well plates with compounds added using a 1536-head pin tool (Kalypsys, San Diego CA). Cells were incubated with cytotoxic drugs and processed with CellTiter Glo reagent (Promega, Madison, WI) to determine viability after 48 hours. P-gp substrates were identified by comparing compound activity between paired sets of low-expressing (sensitive) and over-expressing (resistant) cell lines.
`COc1cc2cc(C(=O)N3C[C@@H](CCl)c4c3cc(O)c3ccccc43)[nH]c2c(OC)c1OC`: the Potency was 1.7 nM (active). The figure for `COc1cc2cc(c1Cl)N(C)C(=O)C[C@H](OC(=O)C(C)C)[C@]1(C)O[C@H]1[C@H](C)[C@@H]1C[C@@](O)(NC(=O)O1)[C@H](OC)C=CC=C(C)C2` is 0.3 nM (active); for `CC[C@H](C)[C@@H]([C@@H](CC(=O)N1CCC[C@H]1[C@H](OC)[C@@H](C)C(=O)N[C@H](C)[C@@H](O)c1ccccc1)OC)N(C)C(=O)[C@@H](NC(=O)[C@H](C(C)C)N(C)C)C(C)C` it is 1.3 nM (active). The figure for `COc1cccc2c1C(=O)c1c(O)c3c(c(O)c1C2=O)C[C@@](O)(C(=O)CO)CC3OC1CC(N2CCOC(OC)C2)C(O)C(C)O1` (some centres not stated) is 1.3 nM (active); for `COc1cc2cc(c1Cl)N(C)C(=O)C[C@H](OC(=O)[C@H](C)N(C)C(=O)CCC(C)(C)S)[C@]1(C)OC1[C@H](C)C1C[C@@](O)(NC(=O)O1)[C@H](OC)/C=C/C=C(\C)C2` (some centres not stated) it is 1.2 nM (active); for `CC[C@H](C)[C@H](NC(=O)[C@H]1CCCCN1C)C(=O)N(C)[C@H](C[C@@H](OC(C)=O)c1nc(C(=O)N[C@@H](Cc2ccccc2)C[C@H](C)C(=O)O)cs1)C(C)C` it is 3.3 nM (active).

With `CC[C@@]1(O)C(=O)OCc2c1cc1n(c2=O)Cc2cc3ccccc3nc2-1`, the Potency was 13.3 nM (active).
